# Screens: PubChem BioAssay, National Center for Advancing Translational Sciences (NCATS)
# BAZ2B block = qHTS Assay for Inhibitors of BAZ2B; Potency, µM (top dose mostly 114 µM), for inactives: top-dose activity change, negative = inhibition, usual class: inhibitors; AlphaScreen BAZ2B-H3K14Ac peptide displacement; 4.4% of 360,000 active; AID 504333, 2011; Bromodomain adjacent to zinc finger domain protein 2B (Homo sapiens), Q9UIF8; further: on the % scale 0 is the no-effect control and ±100 the full control effect; nearly all actives have a fitted effect of over 60% in size
#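 BAZ2B 50 nM plus b-H3(5-23)K14Ac 50 nM, PBS pH 7.4/0.01% Tween-20, 30 min RT; compound added (max 110 uM), 30 min RT; streptavidin donor/Ni-chelate acceptor beads 10 ug/mL final, 20 min dark; AlphaScreen read.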
# HP1b chromo inh = HTS for Inhibitors of HP1-beta Chromodomain Interactions with Methylated Histone Tails; 0.56% of 390,000 active; AlphaScreen HP1-beta / biotin-H3K9me3 peptide binding; Potency, µM (highest dose often 114 µM), without a hit: top-dose activity change, negative = inhibition, actives largely listed as inhibitors; further: nearly all actives have a fitted effect of over 70% in size
# Target sequence (P83916 whole entry, looked up): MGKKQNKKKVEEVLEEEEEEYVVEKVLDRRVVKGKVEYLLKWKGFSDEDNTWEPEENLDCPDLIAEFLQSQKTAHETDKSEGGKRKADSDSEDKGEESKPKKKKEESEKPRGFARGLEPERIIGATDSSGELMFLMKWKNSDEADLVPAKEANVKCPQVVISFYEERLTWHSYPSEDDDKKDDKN
#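 AlphaScreen: HP1-beta (50 nM) preformed 30 min with biotin-H3(1-18)K9me3 peptide (50 nM) in PBS pH 7.4, 0.01% Tween-20. Compound added for 30 min at RT, then streptavidin donor/nickel chelate acceptor beads (10 ug/mL) for 30 min.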
# L3MBTL1 inh = qHTS Assay for the Inhibitors of L3MBTL1; 0.66% of 230,000 active; Potency, µM (highest dose often 57.1 µM), without a hit: at the highest dose activity, negative = inhibition, hits mostly inhibitors; AlphaScreen L3MBTL1–H3K9me1 peptide binding; Lethal(3)malignant brain tumor-like protein 1 (Homo sapiens), Q9Y468; further: on the % scale 0 is the no-effect control and ±100 the full control effect; nearly all actives have a fitted effect of over 60% in size
#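 L3MBTL1 (50 nM) pre-complexed 30 min with biotinylated H3(1-15)K9me1 peptide (75 nM), then compounds added for 30 min at room temperature; AlphaScreen streptavidin donor/nickel chelate acceptor beads (10 ug/mL final) read after 30 min dark incubation.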
# Sfp PPTase inh = qHTS Assay for Inhibitors of Bacillus subtilis Sfp phosphopantetheinyl transferase (PPTase). Potency, µM, without a hit: largest response in the series, negative = inhibition, usual class: inhibitors. 3.5% of 310,000 active. 4'-phosphopantetheinyl transferase ffp (Bacillus subtilis), Q9F4F7. Biochemical Sfp PPTase activity, qHTS;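 further: the enzyme is Sfp with the accession as filed and its product quenches rhodamine fluorescence; 0% = enzyme reaction without inhibitor and -100% = no enzyme wells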
#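 Step 1, compound plus 15 nM Sfp-PPTase, 15 min, room temperature. Step 2, add rhodamine-CoA (5 uM) and BHQ-2-YbbR (12.5 uM). Step 3, read 525/598 nm fluorescence at 0 and 30 min.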
# JMJD2A Tudor = qHTS Assay for Inhibitors of JMJD2A-Tudor Domain; AlphaScreen JMJD2A-Tudor / H3K4me3 peptide binding; Lysine-specific demethylase 4A (Homo sapiens), O75164; AID 504339, 2011; 4.4% of 390,000 active; Potency, µM (highest dose often 114 µM), inactives show top-dose activity change, negative = inhibition, most hits filed as inhibitors; further: on the % scale 0 is the no-effect control and ±100 the full control effect; nearly all actives have a fitted effect of over 50% in size
# G9a block = qHTS Assay for Inhibitors of Histone Lysine Methyltransferase G9a. Potency, µM (highest dose often 102 µM), inactives show top-dose activity, negative = inhibition, actives largely listed as inhibitors. Histone-lysine N-methyltransferase EHMT2 (Homo sapiens), Q96KQ7. G9a H3K9 monomethylation, AlphaScreen, 2 h. AID 504332, 2011. 8.8% of 350,000 active; further: on the % scale 0 is the no-effect control and ±100 the full control effect; nearly all actives have a fitted effect of over 75% in size
# Target sequence (Q96KQ7 913-1193 limits assumed): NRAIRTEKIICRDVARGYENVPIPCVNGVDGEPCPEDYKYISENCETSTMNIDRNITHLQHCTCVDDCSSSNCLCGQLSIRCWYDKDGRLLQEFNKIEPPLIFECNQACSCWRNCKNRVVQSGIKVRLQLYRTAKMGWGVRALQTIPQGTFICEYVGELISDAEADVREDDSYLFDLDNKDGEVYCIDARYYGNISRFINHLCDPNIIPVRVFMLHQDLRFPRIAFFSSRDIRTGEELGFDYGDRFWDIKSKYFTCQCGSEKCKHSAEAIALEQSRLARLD
#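 AlphaScreen read-out: biotin-H3K9 peptide (500 nM) methylation by 20 nM enzyme with 20 uM SAM, 2 h at room temperature after 15 min compound preincubation; anti-monomethyl H3K9 antibody plus donor/acceptor beads, 10 min dark.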
# An asterisk follows results filed as active; ? = inconclusive; / = no result given; ! = a repeat was not active; [ ] = another dose, or the depositor's remark. Compounds with a hit are over-represented: about 12% of the library has one in this group of screens. The call rests on the fitted dose curve; in most records, active means well fitted curve in the direction sought with a large enough effect; inconclusive means small, poorly fitted or top-dose-only effect, or another doubt; inactive means no such curve, though single readings can be large; an effect the other way counts as inactive or inconclusive. Potency means the concentration at half of the fitted maximal effect.
SMILES,BAZ2B block,HP1b chromo inh,L3MBTL1 inh,Sfp PPTase inh,JMJD2A Tudor,G9a block
Cc1cccc(NC(=O)C(C)SCc2nc3sc(C)c(C)c3c(=O)[nH]2)n1 (stereo not given),-20%,33%,/,-19%,-24%,45µM*
Cc1nc(C(=O)NNC(=O)c2ccccc2)c(C(F)(F)F)o1,-33%,55%,8%,45µM*,?,4.5µM*
CCC(CO)Oc1cc(NCc2ccc(F)cc2)c2ncn(C(C)C)c2c1 (stereo not given),/,?,?,/,56µM*,/
CCN(CC)CCNC(=O)c1sc2nc(C)cc(C)c2c1-n1cccc1,-14%,15%,/,/,-19%,-17%[59 µM]
CC1(C)C[C@@H]2C(=O)CCC3O[C@@]3(C)CCC21 (stereo not given in full),/,/,/,15%,/,/
COCCn1c(C)cc(O)c(C(c2ccccc2OC)N2CCCCC2)c1=O (stereo not given),1%,33%[57 µM],/,/,-12%,6%[59 µM]
CCOC(=O)c1c(NC(=O)CSc2nnnn2-c2ccccc2)sc2c1CC(C)(C)NC2(C)C,71µM*,-5%,/,-11%,?,/
Cc1ccc(S(=O)(=O)N2[C@@H](c3ccccc3F)C(C(=O)O)=CC[C@H]2c2ccc(Cl)c(Cl)c2)cc1,71µM*,27%,-7%,/,-19%,-28%[2.33 µM]
CC(=O)c1ccc(N2CCN(C(=O)c3cc4c(C)nc5ccccc5c4o3)CC2)cc1,?,25%,/,-8%,-32%,12%
Cc1cccc(C)c1NC(=O)CSc1nc2ncccc2o1,-14%,33%,/,/,-9%,-1%[59 µM]
Brc1cccc(CNc2nc3ccccc3n2CCN2CCCCC2)c1,-30%,16%,?,1%,-33%,?
CSc1ccc(CCNC(=O)NCc2noc3ccccc23)cc1,-25%,27%,/,/,-14%,-1%[59 µM]
Cc1ccc2nc(NC(=O)c3ccco3)sc2c1,10%,22%,/,8%,2%,-17%
COc1ccc(C)cc1NC(=O)c1cccc(C(=O)Nc2cc(C)ccc2OC)c1,6%,55%,-2%[2.29 µM],22%,0%,5%[0.501 µM]
Cc1ccc(NC(=O)C(Cc2ccccc2)NS(=O)(=O)c2cccc3nsnc23)c(C)c1 (stereo not given),/,8%,/,/,?,1%[59 µM]
CSc1nnc(NC(=O)c2cc(=O)c3cc(C)c(C)cc3o2)s1,-18%,40%,/,/,7%,4%[59 µM]
C=CCc1cccc(C2NC(C(=O)O)CCC2C)c1 (stereo not given),/,/,/,4%,/,/
CCOc1ccc(NC(=O)c2nn(C)c3c2CS(=O)(=O)c2ccccc2-3)cc1,-26%,15%,/,/,-13%,?
OCc1ccccc1OCCCOc1cccc2cccnc12,-5%,10%,2%,20%,-21%,15%
CCCCOC(=O)c1ccc(NC(=O)CC2NCCNC2=O)cc1 (stereo not given),-10%,5%,/,/,-10%,4%[59 µM]
COc1ccccc1CNc1cc(-c2c(C)noc2C)ncn1,/,/,/,18%,/,9%[0.501 µM]
CCOc1ccc(OCC)c(NC(=O)CN2CCN(CC(=O)NC(C)C)CC2)c1,?,?,65%,?,28µM*,/
Cc1ccc(C(=O)NC(=S)Nc2ccccc2N2CCOCC2)cc1C,?,?,/,4%,?,22µM*
OC(COC(c1ccc(Cl)cc1)c1ccc(Cl)cc1)CN1CCN(c2ccccn2)CC1 (stereo not given),50µM*,-5%,-2%,-47%,?,?
CC(C)c1ccccc1NC(=O)CN1C(=O)c2cccc3cccc1c23,7%,37%,/,/,22%,8%[59 µM]
SMILES,BAZ2B block,HP1b chromo inh,L3MBTL1 inh,Sfp PPTase inh,JMJD2A Tudor,G9a block
CC(=O)Nc1cccc(C(=O)N/N=C/c2cccnc2)c1,-3%,-11%,-3%,16%,45µM*,41%
O=C(O)c1cc(O)c2c(c1)C(=O)c1cc(O)cc(O)c1C2=O,50µM*,-38%,2.5µM*,10µM*!,?,-32%[12.7 µM]
CN1CCN(CCCN2c3ccccc3Sc3ccc(C(F)(F)F)cc32)CC1,35µM*,?,-5%,?,?,16µM*!
CCOc1ccc(NS(=O)(=O)c2ccc(C(=O)N3CCCCC3)cc2)cc1,-13%,34%,/,11%,-10%,?
COc1ccc(CNC(=O)C2CCN(Cc3nc(-c4ccc(Cl)cc4)oc3C)CC2)cc1,-13%,21%,/,/,-15%,1%[59 µM]
COc1ccc(-c2cc(=O)oc3cc(OC(C)C(=O)NC(Cc4c[nH]c5ccc(O)cc45)C(=O)O)ccc23)cc1 (stereo not given),50µM*,0%,-8%,-4%,-27%,50µM*
Brc1ccc(CNc2nc3ccccc3n2CCN2CCCCC2)cc1,?,27%,-29%,6%,-24%,45µM*
C=CCNCCOCCOc1ccccc1-c1ccccc1,79µM*,-26%,51%,-5%,50µM*,/
COc1cccc(N2CCN(c3ncc4c(n3)CCN(Cc3ccc(Br)cc3)C4)CC2)c1,22µM*,-21%,/,/,56µM*,7%[12.7 µM]
CC(=O)NC1CCC(=O)C=C1c1ccccc1 (stereo not given),/,23%,/,/,-8%,/
COc1ncc2nc(-c3cccs3)c(=O)n(Cc3ccc(F)cc3)c2n1,/,/,/,-9%,/,24%[0.501 µM]
O=c1nc2ccccc2c(NS(=O)(=O)c2ccc(Cl)cc2)n1-c1ccccc1,-1%,-15%,-8%,17%,56µM*,4%[12.7 µM]
COCCCn1c(=NC(=O)c2ccncc2)c(C#N)cc2c(=O)n3cccc(C)c3nc21,-1%,16%,3%,13%,-13%,-9%[59 µM]
C#CCOCCOCCOCCNc1nc(N2CCN(C(=O)[C@H](CCC(=O)O)n3cc(C(N)Cc4ccc(O)cc4)nn3)CC2)nc(N2CCN(C(=O)[C@H](Cc3ccc(O)cc3)n3cc(C(N)CC(C)C)nn3)CC2)n1 (stereo not given in full),35µM*,/,/,-1%,/,?
COc1cc(NS(=O)(=O)c2ccc(N/C=C(\C#N)c3nc4cc(Cl)ccc4o3)cc2)nc(OC)n1,-39%,16%,/,0%,?,-7%[59 µM]
CC(=O)Nc1ccc(NC(=O)CC(C)n2ccc(C)n2)cc1 (stereo not given),-14%,-10%,/,/,-22%,3%[59 µM]
